According to PubChem BioAssay (NCATS):
Values joined by “and” are separate entries in the source; they are usually repeats but may differ in a detail not shown here. Equal entries are not always repeated. Inconclusive results are not listed. Entries that show only a call come without a potency. Unmarked numbers belong to inactive results. Active and inactive are the calls of the source. The call rests on the fitted dose curve; in most records, active means well fitted curve in the direction sought with a large enough effect; inconclusive means small, poorly fitted or top-dose-only effect, or another doubt; inactive means no such curve, though single readings can be large; an effect the other way counts as inactive or inconclusive.

What was measured:
[1] = Quantitative highthroughput screen to assess conditional lethalithy of P12 Ichikawa cells grown in Human Plasma-Like Medium with dialyzed fetal bovine serum (HPLM+ds) (AID 1963879); conditions: Potency: viability; further: nearly all actives have a fitted effect of over 35% in size; further: potency means the concentration at half of the fitted maximal effect; on viability: series mostly up to about 46 µM
Outline: (§1)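 Each medium arm—HPLM with 10% dialyzed FBS, or RPMI1640 with 5 mM glucose and 10% untreated or dialyzed FBS—was screened against an 11-point, 3-fold compound titration for 48 h at 37 °C, with CellTiter-Glo luminescence as endpoint.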

[2] = Quantitative highthroughput screen to assess conditional lethalithy of P12 Ichikawa cells grown in RPMI1640 with untreated serum (RPMI+s) (AID 1963881); conditions: Potency: viability; further: nearly all actives have a fitted effect of over 35% in size; further: potency means the concentration at half of the fitted maximal effect; on viability: series mostly up to about 46 µM
Outline: as §1

[3] = Quantitative highthroughput screen to assess conditional lethalithy of SEM cells grown in RPMI1640 with unreated serum (RPMI+s) (AID 1963883); further: nearly all actives have a fitted effect of over 35% in size; further: potency means the concentration at half of the fitted maximal effect
Outline: as §1

[4] = Cellular viability qHTS for adrenocortical cancer (ACC) cell line SW-13 (AID 1963989); conditions: SW-13 ACC cells viability, CellTiter-Glo, 48 h; activity (max response): hits give low values;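 further: cells grown in serum-free medium with ITS supplement; nearly all actives have a fitted effect of over 65% in size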
Outline: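 Luminescent ATP read-out (CellTiter-Glo, 20 min at room temperature) measured metabolically competent SW-13 cells after 48 h compound treatment. Final concentrations spanned up to 46 uM; bortezomib served as positive control.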

[5] = Cellular viability qHTS for adrenocortical cancer (ACC) cell line NCI-H295R (AID 1963990); further: nearly all actives have a fitted effect of over 60% in size; further: potency means the concentration at half of the fitted maximal effect
Outline: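 IC50 and maximal efficacy derive from four-parameter logistic modelling of titration curves, with reads scaled between DMSO-only wells (0%) and doxorubicin hydrochloride (100% inhibition). Compounds spanned up to 46 uM over 48 h.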

[6] = Quantitative highthroughput screen to assess conditional lethalithy of NOMO1 cells grown in RPMI1640 with untreated serum (RPMI+s) (AID 1963876); further: nearly all actives have a fitted effect of over 35% in size; further: potency means the concentration at half of the fitted maximal effect
Outline: as §1

[7] = Quantitative highthroughput screen to assess conditional lethalithy of SEM cells grown in Human Plasma-Like Medium with dialyzed fetal bovine serum (HPLM+ds) (AID 1963882); further: nearly all actives have a fitted effect of over 35% in size; further: potency means the concentration at half of the fitted maximal effect; on viability: series mostly up to about 46 µM
Outline: as §1

[8] = Quantitative highthroughput screen to assess conditional lethalithy of SEM cells grown in RPMI1640 with dialyzed fetal bovine serum (RPMI+ds) (AID 1963884)
Outline: as §1

[9] = Quantitative highthroughput screen to assess conditional lethalithy of P12 Ichikawa cells grown in RPMI1640 with dialyzed fetal bovine serum (RPMI+ds) (AID 1963880); conditions: Potency: P12-Ichikawa viability
Outline: as §1

[10] = Quantitative highthroughput screen to assess conditional lethalithy of NOMO1 cells grown in Human Plasma-Like Medium with dialyzed fetal bovine serum (HPLM+ds) (AID 1963878); further: nearly all actives have a fitted effect of over 35% in size
Outline: as §1

[11] = Quantitative highthroughput screen to assess conditional lethalithy of NOMO1 cells grown in RPMI1640 with dialyzed fetal bovine serum (RPMI+ds) (AID 1963877); further: nearly all actives have a fitted effect of over 30% in size; further: potency means the concentration at half of the fitted maximal effect; on viability: series mostly up to about 46 µM
Outline: as §1

**Q.** For `C[C@]12CC[C@@H]3[C@@H](CCC4=CC(=O)CC[C@@H]43)[C@@H]1CC[C@@H]2OC(=O)CCc1ccccc1`, which Potency [1] is on record?
**A.** inactive

**Q.** And the Potency [2]?
**A.** inactive

**Q.** What about the Potency [3] of the same compound?
**A.** inactive

**Q.** And the activity (max response) [4]?
**A.** -2.06%

**Q.** What about the Potency [5] of the same compound?
**A.** inactive

**Q.** What does the source list for `C[C@]12COC(=O)C[C@@H]1CC[C@@H]1[C@H]2CC[C@@]2(C)[C@H]1CC[C@]2(C)O`?
**A.** Potency [6]: inactive; Potency [1]: inactive; Potency [7]: inactive; Potency [8]: inactive

**Q.** Which results are given for `Cc1ccccc1-n1c(Cn2cnc3c(N)ncnc32)nc2cccc(C)c2c1=O`?
**A.** Potency [1]: inactive; Potency [7]: 0.296 µM (active); Potency [3]: 1.18 µM (active); activity (max response) [4]: 9.58%

**Q.** For `CC(C)[C@]12O[C@@H]1[C@@H]1O[C@]13[C@]1(O[C@H]1C[C@@H]1C4=C(CC[C@@]13C)C(=O)OC4)[C@H]2O`, which Potency [6] is on record?
**A.** 0.0012 µM (active)

**Q.** And the Potency [9]?
**A.** 0.0012 µM (active)

**Q.** What about the Potency [2] of the same compound?
**A.** 0.0015 µM (active)

**Q.** What about the Potency [7] of the same compound?
**A.** 0.0012 µM (active)

**Q.** And the Potency [3]?
**A.** 0.0012 µM (active)

**Q.** Which Potency [10] does the source give for `COc1ccc(CC2NCCc3cc(OC)c(OC)cc32)cc1OC` (configuration not stated) here?
**A.** inactive

**Q.** And the Potency [1]?
**A.** inactive

**Q.** And the Potency [2]?
**A.** inactive

**Q.** What about the Potency [3] of the same compound?
**A.** 14.8 µM (active)

**Q.** With `Cn1cc(C2=C(c3cn(C4CCN(Cc5ccccn5)CC4)c4ccccc34)C(=O)NC2=O)c2ccccc21` as the compound, how does the Potency [6] read?
**A.** inactive

**Q.** And the Potency [1]?
**A.** inactive

**Q.** What about the activity (max response) [4] of the same compound?
**A.** -7.67% and -14.7%

**Q.** What about the Potency [5] of the same compound?
**A.** inactive

**Q.** With `NC1=NC(=O)N2CC12` (configuration not stated) as the compound, how does the Potency [11] read?
**A.** 5.26 µM (active)

**Q.** What about the Potency [1] of the same compound?
**A.** 7.43 µM (active)

**Q.** And the Potency [7]?
**A.** 3.32 µM (active)

**Q.** What about the activity (max response) [4] of the same compound?
**A.** -7.87%

**Q.** What about the Potency [5] of the same compound?
**A.** inactive

**Q.** What does the source list for `C[C@@H]1CC[C@@]2(OC1)O[C@H]1C[C@H]3[C@@H]4CC=C5C[C@@H](O[C@@H]6O[C@H](CO)[C@@H](O[C@@H]7O[C@@H](C)[C@H](O)[C@@H](O)[C@@H]7O)[C@H](O)[C@@H]6O[C@@H]6O[C@@H](C)[C@H](O)[C@@H](O)[C@@H]6O)CC[C@]5(C)[C@@H]4CC[C@]3(C)[C@@H]1[C@H]2C`?
**A.** Potency [11]: 23.5 µM (active); Potency [1]: 26.4 µM (active); Potency [7]: 18.7 µM (active)

**Q.** What does the source list for `CCN1C[C@]2(OC(=O)c3ccccc3NC(C)=O)CC[C@H](OC)[C@@]34[C@H]5CC6[C@@H](OC)C[C@](O)(C(C[C@@H]23)[C@@H]14)[C@@]5(O)[C@@H]6OC`?
**A.** Potency [2]: inactive; Potency [3]: 6.62 µM (active); activity (max response) [4]: -5.39%; Potency [5]: inactive

**Q.** Which Potency [9] does the source give for `CCCN1CCO[C@@H]2c3cc(O)ccc3OC[C@@H]21` here?
**A.** 26.4 µM (active)

**Q.** Which Potency [10] does the source give for `Cc1nc(-c2ccc(-c3ccc(C(=O)N4CCc5cc6c(cc54)C4(CCN(C)CC4)CO6)cc3)c(C)c2)no1` here?
**A.** inactive

**Q.** And the Potency [1]?
**A.** inactive

**Q.** What about the Potency [2] of the same compound?
**A.** inactive

**Q.** And the Potency [3]?
**A.** inactive

**Q.** What does the source list for `C=C[C@@H]1CN2CCC1C[C@@H]2[C@@H](O)c1ccnc2ccccc12` (some centres not stated)?
**A.** Potency [2]: inactive; Potency [7]: inactive

**Q.** For `CC(C)N[C@@H]1CCn2c(=O)[nH]c3cccc(c32)[C@@H]1O`, which Potency [11] is on record?
**A.** inactive

**Q.** What about the Potency [1] of the same compound?
**A.** inactive

**Q.** What about the Potency [2] of the same compound?
**A.** inactive

**Q.** And the Potency [7]?
**A.** inactive

**Q.** With `CC(O)(CS(=O)(=O)c1ccc(F)cc1)C(=O)Nc1ccc(C#N)c(C(F)(F)F)c1` (configuration not stated) as the compound, how does the Potency [7] read?
**A.** inactive

**Q.** Which Potency [7] does the source give for `C[C@H]([C@H](O)CCC(C)(C)O)[C@H]1CC[C@@]2(O)C3=CC(=O)[C@@H]4C[C@@H](O)[C@@H](O)C[C@]4(C)[C@@H]3CC[C@]12C` here?
**A.** inactive

**Q.** Which activity (max response) [4] does the source give for `CNC(C)Cc1ccc2c(c1)OCO2` (configuration not stated) here?
**A.** -2%

**Q.** And the Potency [5]?
**A.** inactive

**Q.** What does the source list for `CC(=O)N1N=C(c2ccc(N)cc2)c2cc3c(cc2C[C@H]1C)OCO3`?
**A.** activity (max response) [4]: -25.9%; Potency [5]: inactive

**Q.** What does the source list for `CN(C)CCc1c[nH]c2cccc(O)c12`?
**A.** activity (max response) [4]: 3.4%; Potency [5]: inactive

**Q.** Which results are given for `COc1ccc2c3c1O[C@H]1[C@H](O)CC[C@H]4[C@@H](C2)N(C)CC[C@@]341`?
**A.** activity (max response) [4]: -5.89%; Potency [5]: inactive

**Q.** What does the source list for `CCc1ccc(C2CCNCC2)cc1`?
**A.** activity (max response) [4]: -14%; Potency [5]: inactive

**Q.** For `CC(Cc1ccccc1)NCCn1cnc2c1c(=O)n(C)c(=O)n2C` (configuration not stated), which activity (max response) [4] is on record?
**A.** -22.4%

**Q.** And the Potency [5]?
**A.** inactive

**Q.** For `Nc1ccc([As](=O)(O)O)cc1`, which activity (max response) [4] is on record?
**A.** 13.3%

**Q.** What about the Potency [5] of the same compound?
**A.** inactive

**Q.** Which activity (max response) [4] does the source give for `C[C@]12CC[C@H]3[C@@H](CCC4=CC(=O)CC[C@@H]43)[C@@H]1CC[C@@H]2OC(=O)CCc1ccco1` here?
**A.** -19.1%

**Q.** And the Potency [5]?
**A.** 18.4 µM (active)
